Data on 58 molecules can be found in the antibiotic and cytotoxicity screens of Wong et al. (2023).

The structures appear in SMILES notation. In all, about 39,000 compounds went through this assay and about 3,300 (8.5%) were called active. For the sample, actives were picked, then their nearest neighbours and some compounds at random.

The test system of the assay is HepG2. Put plainly: cytotoxicity call (relative viability < 0.9). To be noted: 10 µM.
Take `CCOc1ccc2nc(S(N)(=O)=O)sc2c1`: the cytotoxicity call was “inactive”.

Regarding `Cc1noc(C)c1S(=O)(=O)N(C)C[C@H]1Oc2ccc(NC(=O)C3CC3)cc2CC(=O)N([C@H](C)CO)C[C@@H]1C`, the cytotoxicity call was “inactive”.

For the molecule `CC=C1C2C=C(C)CC1(N)c1ccc(=O)[nH]c1C2` (stereo not drawn), the cytotoxicity call is “inactive”.

As for `C[C@@H]1CN([C@@H](C)CO)C(=O)Cc2cc(NC(=O)Nc3cccc4ccccc34)ccc2O[C@@H]1CN(C)S(=O)(=O)c1ccc(Cl)cc1`, the cytotoxicity call was “active”.

For the molecule `COc1cc2nc(N3CCN(C(=O)C4COc5ccccc5O4)CC3)nc(N)c2cc1OC.CS(=O)(=O)O` (stereo not drawn), the cytotoxicity call was “inactive”.

For the molecule `C[C@H]1CN([C@@H](C)CO)C(=O)c2cccc(NC(=O)Nc3cccc4ccccc34)c2O[C@@H]1CN(C)S(=O)(=O)c1ccc(F)cc1`, the cytotoxicity call was “active”.

Turning to `COc1ccc(C#Cc2ccc3c(c2)O[C@H](CN(C)C(=O)c2ccccn2)[C@@H](C)CN([C@@H](C)CO)S3(=O)=O)cc1`, the cytotoxicity call is “inactive”.

For `COc1ccc(S(=O)(=O)Nc2ccc3c(c2)CC(=O)N([C@H](C)CO)C[C@@H](C)[C@H](CN(C)C)O3)cc1`, the cytotoxicity call is “inactive”.

`C[C@@H]1CCCCO[C@@H](CN(C)Cc2ccc(Cl)c(Cl)c2)[C@H](C)CN([C@@H](C)CO)C(=O)c2cc(NC(=O)c3ccccc3)ccc2O1`: the cytotoxicity call was “active”.

Regarding `COc1ccc(S(=O)(=O)Nc2ccc3c(c2)C(=O)N([C@H](C)CO)C[C@@H](C)[C@@H](CN(C)C(=O)NC(C)C)O3)cc1`, the cytotoxicity call is “inactive”.

Consider `C[C@@H]1CCCCO[C@H](CN(C)C(=O)Nc2ccc(F)cc2)[C@H](C)CN([C@H](C)CO)C(=O)c2cc(NS(=O)(=O)c3ccc(Cl)cc3)ccc2O1`, for which the cytotoxicity call was “inactive”.

As to `CN(C)CCCNC(=O)C[C@@H]1CC[C@H]2[C@@H](COC[C@@H](O)CN2C(=O)c2cc(Cl)cc(Cl)c2)O1`, the cytotoxicity call was “inactive”.

With `C[C@H]1CN([C@@H](C)CO)C(=O)c2cccc(NS(C)(=O)=O)c2O[C@@H]1CN(C)C(=O)Nc1ccccc1`, the cytotoxicity call was “inactive”.

`C[C@H](CO)N1C[C@H](C)[C@H](CN(C)Cc2cccc(C(F)(F)F)c2)Oc2ncc(-c3cc4ccccc4o3)cc2C1=O`: the cytotoxicity call is “inactive”.

In the case of `Cc1ccc(S(=O)(=O)N(C)C[C@H]2OCCCC[C@H](C)Oc3ccc(NC(=O)Nc4cccc5ccccc45)cc3C(=O)N([C@H](C)CO)C[C@@H]2C)cc1`, the cytotoxicity call is “inactive”.

On to `COc1ccccc1C#Cc1cnc2c(c1)C(=O)N([C@H](C)CO)C[C@@H](C)[C@@H](CN(C)C(=O)CC1CC1)O2`, for which the cytotoxicity call was “inactive”.

For the molecule `C[C@@H]1CCCCO[C@@H](CN(C)Cc2ccc(C(F)(F)F)cc2)[C@H](C)CN([C@@H](C)CO)C(=O)c2cc(NS(=O)(=O)c3cccs3)ccc2O1`, the cytotoxicity call was “inactive”.

On to `C[C@H](CO)N1C[C@H](C)[C@H](CN(C)Cc2ccc3c(c2)OCO3)Oc2ccc(NC(=O)Nc3ccc(C(F)(F)F)cc3)cc2CC1=O`, for which the cytotoxicity call was “active”.

Consider `C[C@@H]1CN([C@H](C)CO)C(=O)c2cc(NC(=O)C3CC3)ccc2O[C@H]1CN(C)S(=O)(=O)c1cn(C)cn1`, for which the cytotoxicity call is “inactive”.

Regarding `C[C@@H]1CN([C@H](C)CO)C(=O)c2cc(C#CC3(O)CCCC3)cnc2O[C@H]1CN(C)S(=O)(=O)c1cccc(F)c1`, the cytotoxicity call was “inactive”.

For the molecule `COc1cccc(C)c1NC(=O)O[C@H]1[C@H](OC(=O)Nc2ccccc2-c2ccccc2)[C@H](OC(=O)Nc2ccccc2-c2ccccc2)[C@@H](OC)O[C@@H]1CO`, the cytotoxicity call was “inactive”.

Turning to `CN1C(=O)c2cc(NC(=O)c3cnccn3)ccc2OC[C@H]2O[C@@H](CC(=O)N[C@H]3CCN(Cc4ccccc4)C3)CC[C@H]21`, the cytotoxicity call is “inactive”.

Turning to `C[C@@H]1CN([C@@H](C)CO)C(=O)Cc2cc(NC(=O)Cn3cnnn3)ccc2O[C@@H]1CN(C)Cc1ccc(Oc2ccccc2)cc1`, the cytotoxicity call was “inactive”.

In the case of `COc1ccc(-c2cc(=O)c3c(OC)c(OC)c(OC)cc3o2)cc1OC`, the cytotoxicity call was “inactive”.

For `NCCC[C@@H](N)CC(=O)NC[C@H]1NC(=O)[C@@H](CO)NC(=O)[C@@H](N)CNC(=O)[C@H]([C@H]2CCN=C(N)N2)NC(=O)C(C=NC(N)=O)NC1=O` (stereo partly drawn), the cytotoxicity call was “inactive”.

As to `CC(C)NC(=O)N(C)C[C@@H]1Oc2c(NS(=O)(=O)c3ccccc3)cccc2C(=O)N([C@@H](C)CO)C[C@@H]1C`, the cytotoxicity call is “inactive”.

As for `C[C@@H]1CN([C@@H](C)CO)C(=O)c2cc(NC(=O)Cc3cn(C)c4ccccc34)ccc2O[C@H]1CN(C)CC1CCCCC1`, the cytotoxicity call is “inactive”.

For `C[C@H](CO)N1C[C@H](C)[C@H](CN(C)Cc2ccc3c(c2)OCCN3C)OCc2cnnn2CCCC1=O`, the cytotoxicity call was “inactive”.

As for `COc1ccc([Si](C)(C)[C@@H]2[C@@H](CC(=O)N3CCC[C@H]3CO)O[C@]3(C(=O)N(Cc4cccc(N5C(=O)c6cccc7cccc5c67)c4)c4ccccc43)[C@H]2C)cc1`, the cytotoxicity call was “inactive”.

In the case of `COCCNC(=O)C[C@@H]1CC[C@@H]2[C@H](COc3ccc(NS(=O)(=O)c4ccc(Cl)cc4)cc3C(=O)N2C)O1`, the cytotoxicity call was “inactive”.

As to `COc1ccc(NC(=O)N(C)C[C@@H]2Oc3c(NC(=O)C4CCOCC4)cccc3C(=O)N([C@H](C)CO)C[C@@H]2C)cc1`, the cytotoxicity call was “inactive”.

On to `Cc1cc([N+](=O)[O-])nn1CC(=O)NC(C)C`, for which the cytotoxicity call is “inactive”.

In the case of `C[C@H](CO)N1C[C@H](C)[C@H](CN(C)Cc2ccc(Cl)c(Cl)c2)Oc2ccc(NC(=O)Nc3cccc4ccccc34)cc2CC1=O`, the cytotoxicity call was “inactive”.

For `O=C(C[C@@H]1CC[C@H](NC(=O)Cc2ccccn2)[C@@H](CO)O1)NCCCN1CCOCC1`, the cytotoxicity call was “inactive”.

For `CC(=O)N[C@H]1[C@H](O[C@H]2CC[C@]3(C)[C@H]4CC=C5[C@@H]6CC(C)(C)CC[C@]6(C(=O)O[C@H]6OC[C@@H](O)[C@@H](O)[C@@H]6O)[C@@H](O)C[C@@]5(C)[C@]4(C)CC[C@H]3C2(C)C)O[C@H](CO[C@H]2OC[C@@H](O)[C@@H](O[C@H]3OC[C@@H](O)[C@@H](O)[C@@H]3O)[C@@H]2O)[C@@H](O[C@@H]2O[C@@H](C)[C@H](O)[C@@H](O)[C@H]2O[C@@H]2O[C@@H](C)[C@H](O)[C@@H](O)[C@H]2O)[C@@H]1O`, the cytotoxicity call was “active”.

For the molecule `Nc1nc(=O)n([C@@H]2O[C@H](CO)[C@@H](O)[C@@H]2F)cc1I`, the cytotoxicity call was “inactive”.

Consider `C[C@@H]1CCCCO[C@@H](CN(C)Cc2ccc(Cl)c(Cl)c2)[C@H](C)CN([C@@H](C)CO)C(=O)c2cc(NC(=O)Nc3ccc(C(F)(F)F)cc3)ccc2O1`, for which the cytotoxicity call is “active”.

Consider `CCC(C)C1OC2(C=CC1C)CC1CC(CC=C(C)C(OC3CC(OC)C(OC4CC(OC)C(O)C(C)O4)C(C)O3)C(C)C=CC=C3COC4C(OC)C(C)=CC(C(=O)O1)C34O)O2` (stereo not drawn), for which the cytotoxicity call was “active”.

On to `COCC(=O)Nc1ccc2c(c1)C(=O)N(C)C[C@@H](OC)[C@H](C)CN(Cc1ccccc1OC)[C@H](C)CO2`, for which the cytotoxicity call was “inactive”.

As for `N#CC(=Cc1ccc(O)c(O)c1)C(N)=O`, the cytotoxicity call was “inactive”.

For the molecule `C[C@@H]1CN([C@@H](C)CO)S(=O)(=O)c2ccc(C#CC(C)(C)O)cc2O[C@H]1CN(C)Cc1ccccc1`, the cytotoxicity call was “inactive”.

In the case of `C[C@H](CO)N1C[C@H](C)[C@@H](CN(C)Cc2ccc(Oc3ccccc3)cc2)Oc2ccc(NC(=O)Nc3ccc(C(F)(F)F)cc3)cc2CC1=O`, the cytotoxicity call was “active”.

In the case of `O=C1CCC(C(=O)N2CSCC2C(=O)O)N1` (stereo not drawn), the cytotoxicity call was “active”.

On to `Cc1ccc(S(=O)(=O)N(C)C[C@@H]2Oc3c(NC(=O)c4cnccn4)cccc3C(=O)N([C@@H](C)CO)C[C@@H]2C)cc1`, for which the cytotoxicity call is “inactive”.

For the molecule `COc1ccc(NC(=O)Nc2cccc3c2O[C@@H](CN(C)Cc2ccc(C(=O)Nc4ccccc4N)cc2)[C@H](C)CN([C@H](C)CO)C3=O)cc1`, the cytotoxicity call is “inactive”.

As to `CCOc1nc2c(N)ncnc2n1CC`, the cytotoxicity call is “inactive”.

As to `C[C@H]1CCCCO[C@H](CN(C)Cc2ccccc2)[C@@H](C)CN([C@@H](C)CO)C(=O)c2cc(NS(=O)(=O)c3cccs3)ccc2O1`, the cytotoxicity call is “inactive”.

For `C[C@@H]1CCCCO[C@@H](CN(C)Cc2ccccc2)[C@@H](C)CN([C@@H](C)CO)C(=O)c2cc(NC(=O)Cc3ccccc3)ccc2O1`, the cytotoxicity call was “inactive”.

In the case of `CC(C)NC(=O)Nc1ccc2c(c1)CC(=O)N([C@@H](C)CO)C[C@@H](C)[C@@H](CN(C)S(=O)(=O)c1cccs1)O2`, the cytotoxicity call was “active”.

As for `CN(C)CC(=O)N[C@H]1C=C[C@@H](CC(=O)NCCN2CCCCC2)O[C@@H]1CO`, the cytotoxicity call is “active”.

As for `C[C@H]1CN([C@@H](C)CO)C(=O)c2c(c3ccccc3n2C)-c2ccccc2CO[C@@H]1CN(C)Cc1ccc(C(F)(F)F)cc1`, the cytotoxicity call was “inactive”.

Consider `CC(C)(C)NCC(O)COc1cccc2c1CC(O)C(O)C2` (stereo not drawn), for which the cytotoxicity call is “inactive”.

In the case of `C[C@H]1CN([C@@H](C)CO)C(=O)Cc2cc(NC(=O)Cc3ccccc3)ccc2O[C@@H]1CN(C)Cc1ccc(-c2ccccc2)cc1`, the cytotoxicity call is “inactive”.

Take `C[C@@H]1CN([C@H](C)CO)C(=O)c2cc(NS(=O)(=O)c3cn(C)cn3)ccc2O[C@H]1CN(C)Cc1ccncc1`: the cytotoxicity call is “inactive”.

Consider `CN1CCN(C(=O)C[C@H]2CC[C@H]3[C@@H](COc4ccc(NC(=O)C5CCOCC5)cc4C(=O)N3C)O2)CC1`, for which the cytotoxicity call is “inactive”.

As to `CC(=O)OC[C@H]1O[C@@H](n2ccc(=O)[nH]c2=O)[C@H](OC(C)=O)[C@@H]1OC(C)=O`, the cytotoxicity call was “inactive”.

Regarding `C[C@@H]1CN([C@H](C)CO)C(=O)CCCn2cc(nn2)CO[C@@H]1CN(C)C(=O)Nc1ccc2c(c1)OCCO2`, the cytotoxicity call is “inactive”.

With `Cc1noc(C)c1S(=O)(=O)Nc1ccc2c(c1)C(=O)N([C@@H](C)CO)C[C@@H](C)[C@@H](CN(C)Cc1ccc(C(=O)Nc3ccccc3N)cc1)OCCCC[C@H](C)O2`, the cytotoxicity call is “inactive”.
